Drawing on PubChem BioAssay, this text covers z-score and composite z-score for 14 compounds.

Active and inactive are the calls of the source.

Test [1] is described as follows: optical density shifts of acrAB sulA E. coli – strain DRC41, OD650, 48 h, E. coli filamentation inducer project, primary screen (AID 1152).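 Also: E. coli MC1000 strain DRC41 lacking acrAB efflux pump and sulA.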 The following applies: higher = more signal, called active from +8 up or from −8 down.
Test [2] is described as follows: probe aLefty1 binding on compound microarray – biochemical, small-molecule microarray, 635/667 nm fluorescence, primary screen (AID 1153).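 Also: score merges spot fluorescence with signal-to-noise ratio from the scanned slide images.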 The following applies: higher = more signal.
A short description of test [3]: plasmodial surface anion channel blockers, osmotic lysis – cell-based, P. falciparum Indochina, OD700, 1 h, primary screen (AID 1154). Particulars: P. falciparum Indochina infected RBC osmotic lysis, higher = more signal, called active from +8 up or from −8 down.
The nature of test [4]: plasmodial surface anion channel blockers, osmotic lysis – cell-based, P. falciparum Indochina, OD700, 2 h, primary screen (AID 1155).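 Also: lysis reports solute entry through the parasite surface anion channel PSAC.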 The following applies: P. falciparum Indochina infected erythrocytes, higher = more signal, called active from +8 up or from −8 down.
Test [5] can be described thus: changes in parasitized red cell lysis, either direction – P. falciparum Indochina, OD700, 3 h, PSAC antagonist project, primary screen (AID 1156). Particulars: P. falciparum-infected erythrocytes, osmotic lysis, higher = more signal, called active from +8 up or from −8 down.
The nature of test [6]: plasmodial surface anion channel blockers, osmotic lysis – cell-based, P. falciparum Indochina, OD700, 18 h, primary screen (AID 1157). The following applies: P. falciparum Indochina infected erythrocytes, osmotic lysis OD700, 18 h; higher = more signal, called active from +8 up or from −8 down.
A short description of test [7]: S6 kinase pathway phospho-S6 level changes – cell-based, A549, cytoblot, luminescence, serum-stimulated, primary screen (AID 1158).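 Also: serum-stimulated A549 lung adenocarcinoma cells; signal is phosphorylated S6 detected by cytoblot immunostaining with HRP secondary.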 Particulars: 5 h, higher = more signal.
Test [8] has as its target NADPH oxidase 2 (Homo sapiens) (UniProt P04839). In words: compounds shifting NOX2 Amplex Red fluorescence – cell-based, HEK293-NOX2, PMA-stimulated, NOX inhibitor project, primary screen (AID 1159). Also: test concentration not given here. Particulars: 45 min, higher = more signal, called active from +8 up or from −8 down.
Test [9] has as its target NADPH oxidase 4 (Homo sapiens) (UniProt Q9NPH5). The experiment in a line: compounds shifting NOX4 Amplex Red fluorescence – cell-based, HEK293-NOX4, tetracycline-induced, NOX inhibitor project, primary screen (AID 1160). Particulars: HEK293-NOX4, Amplex Red H2O2 fluorescence, 45 min; higher = more signal, called active from +8 up or from −8 down.
The target in test [10] is NADPH oxidase 5 (Homo sapiens) (UniProt Q96PH1). In words: compounds shifting NOX5 Amplex Red fluorescence – cell-based, HEK293-NOX5, NOX inhibitor project, primary screen (AID 1161). Particulars: HEK293-NOX5, ionomycin, 45 min, higher = more signal.
Sequence of NADPH oxidase 5 (Homo sapiens) (Q96PH1 whole entry, looked up): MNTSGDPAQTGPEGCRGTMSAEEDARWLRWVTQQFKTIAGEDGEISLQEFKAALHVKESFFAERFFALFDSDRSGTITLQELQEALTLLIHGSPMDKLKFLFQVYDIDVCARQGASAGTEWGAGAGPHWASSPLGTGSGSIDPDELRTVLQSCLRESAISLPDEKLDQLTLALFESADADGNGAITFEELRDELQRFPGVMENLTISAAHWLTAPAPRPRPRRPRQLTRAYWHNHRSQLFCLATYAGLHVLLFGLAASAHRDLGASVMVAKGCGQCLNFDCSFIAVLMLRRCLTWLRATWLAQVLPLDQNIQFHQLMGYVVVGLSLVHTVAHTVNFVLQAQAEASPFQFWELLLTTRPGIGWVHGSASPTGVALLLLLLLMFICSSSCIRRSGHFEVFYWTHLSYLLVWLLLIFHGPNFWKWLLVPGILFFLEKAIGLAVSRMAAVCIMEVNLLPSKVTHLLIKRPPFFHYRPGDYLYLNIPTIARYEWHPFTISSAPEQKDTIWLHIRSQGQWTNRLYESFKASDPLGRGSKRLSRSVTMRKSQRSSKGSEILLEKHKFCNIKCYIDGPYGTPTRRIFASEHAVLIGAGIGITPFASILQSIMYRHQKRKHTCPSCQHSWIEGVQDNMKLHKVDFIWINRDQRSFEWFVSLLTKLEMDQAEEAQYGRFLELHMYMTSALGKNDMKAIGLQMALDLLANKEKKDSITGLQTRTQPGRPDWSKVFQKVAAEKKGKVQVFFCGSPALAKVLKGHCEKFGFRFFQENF

Sequence of NADPH oxidase 4 (Homo sapiens) (Q9NPH5 whole entry, looked up): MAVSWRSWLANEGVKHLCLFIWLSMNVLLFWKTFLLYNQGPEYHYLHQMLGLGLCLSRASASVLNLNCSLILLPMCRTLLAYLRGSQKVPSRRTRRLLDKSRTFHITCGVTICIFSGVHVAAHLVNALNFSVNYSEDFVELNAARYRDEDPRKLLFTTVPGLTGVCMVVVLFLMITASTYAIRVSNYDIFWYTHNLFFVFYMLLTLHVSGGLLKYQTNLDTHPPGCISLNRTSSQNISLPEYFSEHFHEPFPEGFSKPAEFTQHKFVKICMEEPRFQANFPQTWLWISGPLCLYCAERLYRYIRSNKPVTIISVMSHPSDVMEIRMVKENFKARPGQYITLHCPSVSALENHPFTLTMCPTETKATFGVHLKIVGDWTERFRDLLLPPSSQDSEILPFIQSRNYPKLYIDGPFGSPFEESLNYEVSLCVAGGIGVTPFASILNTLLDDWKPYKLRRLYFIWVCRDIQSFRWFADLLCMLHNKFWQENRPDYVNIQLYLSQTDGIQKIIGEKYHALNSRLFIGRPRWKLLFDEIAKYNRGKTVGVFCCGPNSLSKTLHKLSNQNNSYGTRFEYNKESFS
Sequence of NADPH oxidase 2 (Homo sapiens) (P04839 whole entry, looked up): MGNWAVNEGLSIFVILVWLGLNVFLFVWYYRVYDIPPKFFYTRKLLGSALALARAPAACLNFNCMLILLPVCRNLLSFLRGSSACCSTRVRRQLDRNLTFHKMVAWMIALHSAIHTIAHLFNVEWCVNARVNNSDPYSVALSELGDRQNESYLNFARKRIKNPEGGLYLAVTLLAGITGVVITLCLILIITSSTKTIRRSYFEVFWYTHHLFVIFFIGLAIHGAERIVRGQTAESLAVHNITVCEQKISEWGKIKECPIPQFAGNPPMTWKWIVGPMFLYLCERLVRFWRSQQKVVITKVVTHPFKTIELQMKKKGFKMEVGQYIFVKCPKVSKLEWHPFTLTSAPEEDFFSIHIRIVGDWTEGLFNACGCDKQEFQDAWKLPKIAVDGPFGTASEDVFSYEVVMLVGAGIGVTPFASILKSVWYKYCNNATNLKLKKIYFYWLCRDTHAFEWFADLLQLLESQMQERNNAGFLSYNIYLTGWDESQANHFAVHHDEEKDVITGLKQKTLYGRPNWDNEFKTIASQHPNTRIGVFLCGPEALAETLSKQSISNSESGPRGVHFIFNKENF

As for `O=c1cccc(-c2ccco2)o1`, the z-score in test [1] was -1.13 (inactive); in [3] it was 0.128 (inactive); in test [4], 0.0564 (inactive); in test [5], -0.394 (inactive); in test [6], 0.143 (inactive); in [7], -0.397. Also, the z-score was 0.523 (inactive) in [8], -0.772 (inactive) in test [9] and -0.722 in test [10]. Also, in test [2], the composite z-score is -0.103.
For `CC(C)(C)OC(=O)CC[C@]1(C(=O)N2CCCCC2)COC(c2ccc(OCCCO)cc2)=N1`, the z-score in [1] was 1.12 (inactive); in [3] it was 22.2 (active); in test [4], 5.22 (inactive); in test [5] it was 1.11 (inactive); in [6] it was 0.663 (inactive); in [7], -0.515. Besides, the z-score in test [8] was -2.59 (inactive); in test [9] it was 0.0723 (inactive); in test [10], -2.08. This compound also yielded a composite z-score in test [2] of -0.403.
On to `Nc1cc(Br)ccc1C(=O)O`, for which the z-score is 0.813 (inactive) in test [1]; -0.319 (inactive) in test [3]; 0.371 (inactive) in test [4]; -0.611 (inactive) in test [5]; 0.0089 (inactive) in test [6]; 0.265 in [7]. In addition, the z-score in test [8] was 0.0525 (inactive); in test [9] it was -0.204 (inactive); in test [10], 0.142. Further, the composite z-score in test [2] is 0.139.
On to `COCC(=C=CC[C@H](O)c1cccc(OCCO)c1)C[C@H](O)COCc1ccccc1`, for which the z-score in test [1] was -0.0371 (inactive); in [3], 9.2 (active); in [4], 1.07 (inactive); in test [5], 0.307 (inactive); in test [6] it was 0.404 (inactive); in test [7] it was -0.234. The z-score was -0.436 (inactive) in test [8], -0.797 (inactive) in test [9] and -1.39 in test [10]. This compound showed a composite z-score in [2] of 0.213.
For the compound `CCCCCN1CC=CC23O[C@@H]4/C=C\CCC(C)OC(=O)C4[C@H]2C(=O)N(CCCCCCO)[C@@H]3C1=O` (stereo not given in full), the z-score in test [1] was 1.6 (inactive); in test [3], 1.25 (inactive); in [4], 0.971 (inactive); in test [5] it was 0.26 (inactive); in [6], 0.967 (inactive); in test [7], 2.19. The results for the z-score in test [8], in test [9] and in test [10] were 1.25 (inactive), 0.0532 (inactive) and 1.74, respectively. Also, the composite z-score in [2] was found to be 0.0378.
As to `CC(C)C[C@@H]1NC(=O)[C@@H]2C[C@H](C(=O)NCCCCCC[N+](C)(C)C)[C@H](c3cccc(OCCO)c3)N2C1=O`, the z-score was -0.407 (inactive) in [1]; 6.26 (inactive) in [3]; 1.35 (inactive) in test [4]; -0.953 (inactive) in test [5]; 0.376 (inactive) in [6]; -0.797 in [7]. In addition, the z-score in [8] is 2.3 (inactive); in test [9], 1.31 (inactive); in test [10], 2.51. This compound also displayed a composite z-score in test [2] of 0.22.
On to `CCN(CC)c1ccc(N2CC=CC34O[C@@H]5/C=C\CCC(C)OC(=O)C5[C@H]3C(=O)N(C(C)CO)[C@@H]4C2=O)cc1` (stereo not given in full), for which the z-score in test [1] is 1.23 (inactive); in [3], 0.946 (inactive); in test [4] it was -0.227 (inactive); in test [5], 0.987 (inactive); in [6], 0.304 (inactive); in [7] it was -0.276. For the same compound, the z-score was 0.33 (inactive) in [8], -0.619 (inactive) in test [9] and 1.69 in [10]. Besides, the composite z-score in [2] is -0.196.
`NC(=O)[C@H]1[C@@H]2C(=O)O[C@@H](c3ccccc3)[C@@H](c3ccccc3)N2[C@@H](c2ccc(O)cc2)[C@]12C(=O)Nc1ccc(C#CC3=CCCCC3)cc12`: the z-score was -1.35 (inactive) in test [1]; 3.07 (inactive) in test [3]; 1.45 (inactive) in test [4]; 0.28 (inactive) in test [5]; 1.4 (inactive) in test [6]; -0.425 in test [7]. Also, the z-score in test [8] was 1.18 (inactive); in test [9] it was 0.425 (inactive); in test [10], 0.563. The compound also gave a composite z-score in test [2] of 0.145.
Regarding `CC(=O)n1cc(C(O)C2C=CC3C(=O)N(c4ccccc4)C(=O)C3N2Nc2ccc(C(C)C)cc2)c2ccccc21` (stereo not given), the z-score in test [1] was -1.44 (inactive); in test [3], 2.38 (inactive); in test [4], 0.959 (inactive); in [5], -0.43 (inactive); in test [6], 1.46 (inactive); in [7], -1.04. Moreover, the z-score is -1.19 (inactive) in test [8], -2.92 (inactive) in test [9] and -3.44 in [10]. The composite z-score in test [2] was 0.698.
As to `CCOC(=O)C[C@H]1[C@H](OC(=O)c2ccc(C(=O)c3ccccc3)cc2)[C@@H](NC(=O)CC(C)C)c2cc(OCCCO)ccc2N1C(=O)Cc1ccc(OC)cc1`, the z-score in test [1] is 0.23 (inactive); in test [3] it was 4.38 (inactive); in [4] it was 0.351 (inactive); in test [5], -0.0495 (inactive); in test [6] it was 0.0625 (inactive); in test [7] it was -0.174. Besides, the z-score was -0.354 (inactive) in test [8], 0.528 (inactive) in test [9] and 0.522 in [10]. Further, the composite z-score in [2] turned out to be 0.243.
Regarding `C=C(CCCC)C(=O)CC[C@H](OC(=O)c1ccccc1-c1ccccc1C(=O)O)c1ccccc1OCCO`, the z-score in test [1] was 0.509 (inactive); in test [3] it was 8.58 (active); in test [4], 1.56 (inactive); in [5] it was 1.82 (inactive); in test [6], 0.944 (inactive); in test [7], -0.27. Also, the values for the z-score in test [8], in test [9] and in [10] were 3.25 (inactive), 0.0107 (inactive) and -1.15, respectively. The same compound came in with a composite z-score in [2] of -0.0984.
As for `C=CC1c2cc(O)c(OC)cc2CCN1Cc1ccc([N+](=O)[O-])o1` (stereo not given), the z-score is 1.09 (inactive) in test [1]; 7.89 (inactive) in test [3]; 1.17 (inactive) in test [4]; -0.0585 (inactive) in test [5]; 0.596 (inactive) in test [6]; 0.325 in test [7]. The z-score is -3.42 (inactive) in test [8], -3.12 (inactive) in [9] and -3.25 in test [10]. In test [2], this compound registered a composite z-score of 0.0455.
As for `C[C@]1(C(=O)O)c2ccccc2C(=O)N(Cc2ccc(OC(F)(F)F)cc2)[C@H]1c1ccc(CO)cc1`, the z-score in [1] is 0.026 (inactive); in [3], 3.93 (inactive); in test [4], 0.789 (inactive); in test [5], 0.503 (inactive); in [6] it was 0.18 (inactive); in test [7], -0.115. Further, the z-score in test [8] was 0.948 (inactive); in test [9] it was 0.41 (inactive); in [10] it was -0.52. This compound yielded a composite z-score in test [2] of 0.227.
For the compound `Cc1cccc([C@H]2C[C@H]3C(Br)=C[C@@H]2C(=O)[C@]32CO2)c1`, the z-score in test [1] was -0.227 (inactive); in test [3] it was 0.969 (inactive); in test [4], 0.323 (inactive); in [5] it was 0.463 (inactive); in [6] it was 0.06 (inactive); in test [7], 0.209. In addition, the z-score in test [8] was 0.7 (inactive); in test [9] it was -0.00866 (inactive); in test [10], -0.854. Moreover, the composite z-score in test [2] is -0.147.
